The list is not random: actives were taken first. Their share in the collection is about 11%.
HPGD block – qHTS Assay for Inhibitors of HPGD (15-Hydroxyprostaglandin Dehydrogenase); 15-hydroxyprostaglandin dehydrogenase [NAD(+)] (Homo sapiens), P15428; purified HPGD, NADH fluorescence kinetic, PGE2 substrate; Potency, µM, inactives show at the top dose activity change, negative = inhibition, actives largely listed as inhibitors; 150,000 tested, 4.3% active; active = well fitted inhibition curve with a large enough effect, not every such curve was filed as active; inconclusive = small, poorly fitted or top-dose-only effect, or another doubt; inactive = no such curve, though single readings can be large or run the other way; note: potency is the fitted concentration of half-maximal effect
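NADH formation kinetics: reaction with 30 uM PGE2 and 1 mM NAD+ (final), 20 nM enzyme, Tris-HCl pH 8 with Tween 20, after 15 min compound preincubation at room temperature. Fluorescence change, last versus first of five reads.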
ALDH1A1 inh – qHTS Assay for Inhibitors of Aldehyde Dehydrogenase 1 (ALDH1A1); Purified ALDH1A1, NADH fluorescence, propionaldehyde substrate; Potency, µM (titrated, usually from 75.3 µM), inactives show at the top dose activity, negative = inhibition, usual class: inhibitors; 220,000 tested, 7.3% active; AID 1030, 2008; active = well fitted inhibition curve with a large enough effect, not every such curve was filed as active; inconclusive = small, poorly fitted or top-dose-only effect, or another doubt; inactive = no such curve, though single readings can be large or run the other way;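 note: potency is the fitted concentration of half-maximal effect; plate controls were no enzyme wells and a reference inhibitor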
Target sequence (P00352 whole entry, looked up): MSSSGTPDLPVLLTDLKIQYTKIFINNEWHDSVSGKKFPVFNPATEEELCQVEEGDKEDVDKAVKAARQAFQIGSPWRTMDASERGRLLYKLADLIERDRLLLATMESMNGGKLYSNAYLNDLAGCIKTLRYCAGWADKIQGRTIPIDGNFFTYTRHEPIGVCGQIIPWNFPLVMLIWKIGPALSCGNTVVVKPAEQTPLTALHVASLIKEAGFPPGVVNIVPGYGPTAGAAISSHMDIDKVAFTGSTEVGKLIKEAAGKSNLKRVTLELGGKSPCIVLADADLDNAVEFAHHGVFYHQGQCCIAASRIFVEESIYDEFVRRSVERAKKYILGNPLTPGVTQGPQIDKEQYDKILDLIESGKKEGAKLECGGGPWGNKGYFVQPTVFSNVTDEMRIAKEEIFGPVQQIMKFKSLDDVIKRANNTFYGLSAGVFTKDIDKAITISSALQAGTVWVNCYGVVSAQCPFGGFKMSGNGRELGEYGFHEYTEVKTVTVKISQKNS
PNC assembly inh – High Content Assay for Compounds that inhibit the Assembly of the Perinucleolar Compartment | PC3M PTB-GFP, PNC prevalence imaging, 16 h; stronger effect = lower value | activity change (PNC), negative = inhibition, % at 10 µM | 140,000 tested, 3.1% active;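 active = readout at or below -70, meaning at least 70% loss of cells showing the perinucleolar compartment, a nuclear body marking cancer cells; inconclusive = readout between -30 and a set limit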;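 note: plate controls were DMSO wells for no effect and camptothecin positive control wells for full effect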
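Compounds are pinned in duplicate onto adhered PC3M cells stably expressing GFP-tagged PTB and incubated 16 h at 37 C. Cells are then fixed, nuclei stained with Hoechst, and PNC-positive cells counted.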
NPSR antagonist – qHTS Assay for Antagonists of the Neuropeptide S Receptor: cAMP Signal Transduction. Q6W5P4. 220,000 tested, 1% active. CHO-NPSR cells, cAMP TR-FRET, antagonist mode. AID 1461, 2008. Potency, µM (highest dose often 38.3 µM), for inactives: top-dose activity change, negative = inhibition, hits mostly inhibitors; note: potency is the fitted concentration of half-maximal effect; nearly all actives have a fitted effect of over 50% in size
IMPase inh – qHTS Assay for Identifying the Cell-Membrane Permeable IMPase Inhibitors; Inositol monophosphatase 1 (Rattus norvegicus), P97697; CHO-M1 cells, IP1 accumulation, HTRF TR-FRET ratio; 120,000 tested, under 10 active; inhibition (IP1 accumulation), % at 46.1 µM; active = well fitted curve in the direction sought with a large enough effect in the signal ratio, not every such curve was filed as active; inconclusive = small, poorly fitted or top-dose-only effect, or a change in a side signal; inactive = no such curve, though single readings can be large or run the other way; the % refers to the signal ratio;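 note: cells stimulated with carbachol in lithium chloride buffer; plate controls were DMSO basal wells for no effect and reference inhibitor wells for full effect; higher means more IMPase inhibition seen as more IP1 and lower FRET ratio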
Target sequence (P97697 whole entry, looked up): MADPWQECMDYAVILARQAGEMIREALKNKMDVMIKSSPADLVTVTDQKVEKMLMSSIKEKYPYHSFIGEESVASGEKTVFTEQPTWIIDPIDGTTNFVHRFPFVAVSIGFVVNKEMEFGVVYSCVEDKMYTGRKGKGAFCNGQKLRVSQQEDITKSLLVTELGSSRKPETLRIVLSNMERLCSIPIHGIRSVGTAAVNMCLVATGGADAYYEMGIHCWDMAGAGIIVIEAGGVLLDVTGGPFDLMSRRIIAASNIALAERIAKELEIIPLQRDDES
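Cellular IMPase inhibition is scored as a rise in cytosolic IP1, detected by competitive TR-FRET between d2-labelled IP1 and a europium anti-IP1 antibody. M1-expressing CHO cells were stimulated with carbachol for 30 min at 37C, with lithium (50 mM LiCl) present in the buffer.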
IMPase Li cell – qHTS Assay for Identifying the Cell-Membrane Permeable IMPase Inhibitors: Potentiation with Lithium; 210,000 tested, 0.35% active; Potency, µM (highest dose often 59.4 µM), for inactives: at the top dose activity, negative = IMPase inhibition, actives largely listed as inhibitors; CHO-M1 cells, IP1 TR-FRET (IP-One), carbachol + lithium; AID 1457, 2008;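 note: IP1 builds up when IMPase is blocked and the TR-FRET signal falls; potency is the fitted concentration of half-maximal effect; plate controls were basal vehicle for no effect and high inhibitor control for full effect; nearly all actives have a fitted effect of over 50% in size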
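Test compounds were applied to CHO-M1 cells previously cultured for 16–30 h at 2000 per well. A small lithium amount accompanied them; after 30 min at 37C, IP1 was quantified by TR-FRET.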
* hit, by the source's call; u = inconclusive; x = not tested or not shown; [ ] = dose if it differs, or a comment. Unless noted, calls come from the whole dose curve; as a rule, active = well fitted curve in the direction sought with a large enough effect; inconclusive = small, poorly fitted or top-dose-only effect, or another doubt; inactive = no such curve, though single readings can be large; an effect the other way counts as inactive or inconclusive. Unless noted, % is set by controls: 0 for no effect and ±100 for the full control effect.

SMILES	HPGD block	ALDH1A1 inh	PNC assembly inh	NPSR antagonist	IMPase inh	IMPase Li cell
O=c1c2cn[nH]c2[nH]c(=S)n1-c1cccc2ccccc12	-18%	-10%	-113*	-21%	x	u
CCC(=O)NNC(=S)NC(=O)c1ccc(C)cc1	x	20µM*	x	6%	x	3%
COc1ccccc1NC(=O)C1=C(C)Nc2ncnn2C1c1ccccc1C(=O)O (configuration not stated)	x	x	x	x	-6	x
CCOC(=O)C1=C(C)N(C)C(=S)NC1c1cc(OC)ccc1OC (configuration not stated)	x	-14%	x	-9%	x	6%
Cc1cc(N2CCN(C)CC2)nc2ccc(NC(=S)NCc3cccs3)cc12	x	-6%	x	-24%	x	9%
CCOc1ccc2ccccc2c1CNc1nnnn1CC	x	3%	x	-2%	x	4%
O=C(O)CCSc1nnc(COc2ccc([N+](=O)[O-])cc2)n1-c1ccccc1	x	-10%	x	-7%	x	3%
Cc1nccn1Cc1cccc2ccccc12	-12%	10%	-21	0%[46.1 µM]	1	30%[38.3 µM]
CCOc1cc(/C=N/Nc2cccc(C(=O)O)c2)ccc1OC(=O)c1ccccc1	x	40µM*	x	-31%	x	23%
Oc1cc2c(cc1O)[C@H](c1ccccc1)CNCC2	28µM*	4%	x	x	1	19%
Cc1cc(N2C(=O)CC(Cc3ccc(Cl)cc3)C2=O)no1 (configuration not stated)	-4%	28%	17	-9%[46.1 µM]	-3	6%[38.3 µM]
C/C(=N\NC(N)=S)c1ccc[nH]1	-8%	-10%[13.5 µM]	x	x	x	3%
CCOc1ccc(N2C(=O)CC(N3CCN(C(=O)CN4CCCC4)CC3)C2=O)cc1 (configuration not stated)	-7%	16µM*	-114*	-18%[46.1 µM]	4	-4%[38.3 µM]
c1coc(-c2nn3c(Cn4nnc5ccccc54)nnc3s2)c1	10µM*	10µM*	4	-2%[46.1 µM]	4	-9%
COc1ccc(CCn2c(O)cc3nn(-c4nc5ccccc5s4)c(=O)c-3c2C)cc1	x	x	x	-6%	x	x
COc1ccc(-c2cc3nc(C4CCN(C(=O)OC(C)(C)C)CC4)c(C(=O)O)cn3n2)cc1	u	u	-9	-26%[46.1 µM]	0	-1%[38.3 µM]
Cc1ccc(CSc2nc3c(c(=O)[nH]2)CCC3)cc1	10µM*	9%	2	-22%[46.1 µM]	5	-4%[38.3 µM]
CCOc1cc(CNc2ncnc3nc[nH]c23)ccc1OC	-10%	12%	u	-3%[46.1 µM]	0	16%[38.3 µM]
CCC1CCCCN1C(=O)COC(=O)c1cc(Br)ccc1Cl (configuration not stated)	x	u	x	-20%	x	4%
COc1ccc(Nc2oc(COc3ccccc3OC)nc2C#N)cc1	14µM*	2%	72	-10%	x	10%
c1ccc(Cc2nnc3sc(-c4ccccn4)nn23)cc1	u	14µM*	u	-9%[46.1 µM]	12	2%
O=C(NC1CCS(=O)(=O)C1)c1cn(-c2ccccc2)nc1-c1ccccc1 (configuration not stated)	-8%	-4%	19	-6%[46.1 µM]	u	-32%[38.3 µM]
COC(=O)c1ccc(NC(=O)CCOc2ccccc2)cc1	x	-13%	x	-9%	-9	0%
CC(C)C1C(=O)NC(=S)N1S(=O)(=O)c1ccc(C(C)(C)C)cc1 (configuration not stated)	-15%	11µM*	17	-1%[46.1 µM]	-5	14%[38.3 µM]
O=C(c1ccc(Cl)cc1)c1ccc(OCC(O)CN2CCOCC2)cc1 (configuration not stated)	-9%	-1%	u	5%[46.1 µM]	7	18%[38.3 µM]
SMILES	HPGD block	ALDH1A1 inh	PNC assembly inh	NPSR antagonist	IMPase inh	IMPase Li cell
O=C(O)c1ccccc1C(=O)c1cccs1	-10%	5%	u	2%[46.1 µM]	20[9.22 µM]	-31%[38.3 µM]
Fc1ccc(CSc2nc3ccccc3[nH]2)c2ccccc12	u	-5%	-8	u	6	16%[38.3 µM]
Cc1nn(CCC(=O)NNC(=S)Nc2ccc(Cl)cc2)c(C)c1[N+](=O)[O-]	-20%	22µM*	115	-17%	14	9%
Cc1ccc(-c2c(C(=O)NC(C)C)oc(=O)c3ccccc23)cc1	x	1.4µM*	x	-1%	x	1%
N#Cc1cnn(CC2CCCCC2)c1N	-11%	5%	-97*	-3%[46.1 µM]	2	-16%[38.3 µM]
C/C(=N/NC(=O)c1cccnc1)C1=C(O)CC(C)(C)CC1=O	x	4%	x	36%	x	0%
N#CC1=C(N)OC(c2ccccc2)=C(C#N)C1c1ccc2c(c1)OCO2 (configuration not stated)	14µM*	1µM*	1	u	-7	29%[38.3 µM]
Cc1cc(C)n(-c2ccc(C(=O)Nc3cccc([N+](=O)[O-])c3)cc2)n1	x	2%	x	-14%	x	10%
CC(C)(C)c1ccc(-c2nnc(SCCC#N)n2C2CCCC2)cc1	-10%	-2%	-2	-27%[46.1 µM]	3	47%[38.3 µM]
CCN(CC)CCN(Cc1cc2cc3c(cc2[nH]c1=O)OCCO3)C(=O)NC1CCCCC1	u	u	u	4%[46.1 µM]	3	27%[38.3 µM]
CCOc1ccc(C(C)NC(=O)C2CCCC2)cc1 (configuration not stated)	x	-1%	x	1%	x	7%
Cc1ccc(CCc2nnc(SCC(=O)Nc3cc(Cl)ccc3Cl)n2-c2ccccc2)o1	-4%	25µM*	-8	-34%	x	7%
CCC(CO)n1c(SCc2cc(=O)oc3cc(C)ccc23)nc2ccccc2c1=O (configuration not stated)	-12%	4.5µM*	u	u	4	-4%[38.3 µM]
COc1cc(/C=N/Nc2nn3cnnc3c3ccccc23)ccc1O	u	-8%	-9	-30%[46.1 µM]	u	21%[38.3 µM]
Cc1[nH]nc2c1C(c1cccnc1)N(c1ccc(Br)cc1)C2=O (configuration not stated)	-12%	-5%	-83*	6%	-3	13%
Cc1ccc(C(=O)Nc2sc3c(c2C(=O)O)CCCCC3)o1	14µM*	19µM*	u	-22%[46.1 µM]	-7	u
O=C(CN1CCOCC1)Nc1nc2ccc(Br)cc2s1	-22%	13µM*	u	-9%[46.1 µM]	-3	36%[38.3 µM]
CCOC(=O)N1CCN(C(=O)c2ccc3c(=O)n(Cc4ccccc4)c(=S)[nH]c3c2)CC1	-14%	u	57	-25%[46.1 µM]	-5	12%[38.3 µM]
CCOC(=O)N1CCC(=NNc2ccc(S(=O)(=O)N3CCOCC3)cc2[N+](=O)[O-])CC1	-17%	u	6	-2%	x	8%
CC(=O)NC(Cc1ccccc1)C(=O)N1CCN(C(=O)c2ccco2)CC1 (configuration not stated)	-13%	10µM*	57	24%[46.1 µM]	6	6%[38.3 µM]
CCC(c1nnnn1Cc1ccccc1)N1CCN(C(=O)c2ccco2)CC1 (configuration not stated)	-8%	6.3µM*	u	-7%[7.67 µM]	9	-21%[38.3 µM]

Screening results: PubChem, National Center for Advancing Translational Sciences (NCATS)
